Assay results taken from PubChem BioAssay AID818 (SRMLSC, 2007).
Out of some 140,000 compounds screened, about 2,100 (1.5%) were called active. This is one part of a sample in which actives are shown more often than they occur. Values without a mark were called inactive.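 How the source made its calls: active means viability at or under a set limit, the compound median less 4 SD (cut at about 6% in these data); inactive means the rest.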

experiment: primary screen for growth suppressors in beta-catenin knockout HCT116 cells (colon tumor, human) (AID 818); settings: CellTiter-Glo, 60 h, at 10 µM, stronger effect = lower value;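 further: 0% = Hyamine 1622 control at 20 µM and 100% = untreated cell control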

| SMILES | viability |
| --- | --- |
| COc1ccccc1/C=N\Nc1cc(C)nc(-n2nc(C)cc2C)n1 | 3.9% (active) |
| O=C(Cn1c(-c2ccccn2)nc2ccccc21)NCCN1CCOCC1 | 98.8% |
| CC(C)[C@H](NC(=O)c1ccc(F)cc1)C(=O)OCC(=O)NC(=O)c1cccn1C | 93.5% |
| C/C(=N\NC(=O)Cc1ccc(Cl)cc1)c1ccccn1 | 4.96% (active) |
| O=C1/C(=C\c2cccnc2)CN(Cc2ccccc2)C/C1=C\c1cccnc1 | 5.51% (active) |
| COc1cccc2cc(C(=O)N(C)C)c(=O)oc12 | 1.59% (active) |
| O=C(Nc1cc(C(F)(F)F)ccc1Cl)C(=O)N1CCCCC1 | 99.1% |
| Cc1ccc(O)c(-c2cc(C(=O)Nc3c(C)n(C)n(-c4ccccc4)c3=O)[nH]n2)c1 | 80.2% |
| OCCCN1c2ccccc2Nc2nnc(-c3ccccc3)cc21 | 46.3% |
| c1ccc2[nH]c(NCCN3CCOCC3)nc2c1 | 92% |
| Fc1ccc2[nH]c3c(N4CCSCC4)ncnc3c2c1 | 5.04% (active) |
| CCOC(=O)c1c(C)[nH]c(=S)c(C#N)c1-c1ccccc1 | 101% |
| CCc1ccc(NC2Nc3cc(C)nn3S2)cc1 (centres undefined) | 95.4% |
| Cc1c(Cl)cccc1NC(=O)Nc1ccc(C(=O)N2CCCC2)cc1 | 70.1% |
| CCOC(=O)c1ccccc1NS(=O)(=O)c1ccc(OC)cc1 | 17.6% |
| COCCCNC(=S)NC(=O)c1ccc([N+](=O)[O-])cc1 | 95.7% |
| O=C(O)c1ccccc1-c1ccccc1C(=O)Nc1cccc2ccccc12 | 90.2% |
| N#CCSc1nc2ccccc2c(=O)n1-c1ccccc1 | 101% |
| COC(=O)/C(=C1\Oc2ccc(C(C)(C)C)cc2S1)C(F)(F)F | 102% |
| COc1cc(/C=C2\SC(=S)N(Nc3ncc(C(F)(F)F)cc3Cl)C2=O)cc(OC)c1OC | 109% |
| S=C(NCc1ccc(Cl)cc1)NC12CC3CC(CC(C3)C1)C2 | 3.01% (active) |
| Clc1cccc(CN2COc3c(cc(Cl)c4cccnc34)C2)c1 | 3.67% (active) |
| CCCNC(=O)OC[C@H]1O[C@H](CCO/N=C/[C@@H](NS(=O)(=O)c2ccc(C)cc2)[C@H](C)/C=C/CC(=O)OC)C=C[C@@H]1Oc1ccc(OC)cc1 | 0.62% (active) |
| COc1ccc(NC(=S)NCc2cccs2)c(OC)c1 | 96% |
| NC(=O)c1ccccc1N=Cc1ccc2ccccc2c1 | 35.3% |

| SMILES | viability |
| --- | --- |
| CCc1nccn1S(=O)(=O)c1cccc([N+](=O)[O-])c1 | 96.5% |
| CCCCC(=O)NCc1ccc(F)cc1 | 93.4% |
| COC1=CCC2([N+](=O)[O-])CN(CC(=O)O)CC1([N+](=O)[O-])C2 (centres undefined) | 99% |
| COC(=O)c1c(NC(=O)CN2CCN(S(=O)(=O)c3ccccc3[N+](=O)[O-])CC2)sc2c1CCC(C)C2 (centres undefined) | 90.5% |
| NS(=O)(=O)c1ccc(NC(=O)COC(=O)C2(c3ccc(F)cc3)CCCC2)cc1 | 82.7% |
| Cc1cc(C)c2c3c(sc2n1)C(c1ccccc1)C(C#N)=C(N)O3 (centres undefined) | 21.1% |
| CC(C)(C)c1ccc(C(=O)NCCn2c(N)c(C#N)c3nc4ccccc4nc32)cc1 | 66.5% |
| Cc1cc(C(=O)NNC(=S)NC(C)c2ccccc2)cs1 (centres undefined) | 88.5% |
| CCn1c(/C=C/c2ccc([N+](=O)[O-])o2)nc2ccccc2c1=O | 2.56% (active) |
| O=C(c1cccc2ccccc12)N1CCN(c2ccccc2F)CC1 | 83.3% |
| CCCCCC(=O)Nc1ccc(C(=O)N/N=C/c2ccc([N+](=O)[O-])cc2)cc1 | 4.26% (active) |
| COc1ccc(C(=O)OCC(=O)NC(=O)CCSc2ccccc2)cc1 | 97.4% |
| O=C(c1cccc(C(=O)N2CCN(c3ccc(F)cc3)CC2)c1)N1CCN(c2ccc(F)cc2)CC1 | 47.4% |
| O=C1Nc2ccccc2C12Nc1ccccc1S2 (centres undefined) | 86.2% |
| COc1ccc(NS(=O)(=O)c2ccc(NC(=S)NC(=O)/C=C/c3ccc(C)cc3)cc2)nn1 | 84.3% |
| NC1=NC(=O)S/C1=C\c1ccc(O)cc1 | 78.6% |
| S=C(NCc1ccc(Cl)cc1)NC1CCCCC1 | 66% |
| COc1cccc2cc(C(=O)N3CCN(C(=O)c4ccccc4)CC3)c(=O)oc12 | 100% |
| Cc1ccc(CCCOC(=O)C[N+]2(C)CCCC2)cc1 | 97% |
| CCN(/N=C/c1ccc(N(C)C)cc1)c1nc2ccccc2[nH]1 | 87.6% |
| CN(c1ccccc1)S(=O)(=O)c1ccc(Cl)c(C(=O)NCCc2c[nH]c3ccccc23)c1 | 78.7% |
| COC(=O)C(NC(=O)c1ccc(OC)cc1)(Nc1ncc(S(=O)(=O)c2ccc([N+](=O)[O-])cc2)s1)C(F)(F)F (centres undefined) | 77.8% |
| CN1CCN(CC(=O)Nc2sc3c(c2C#N)CCC(C(C)(C)C)C3)CC1 (centres undefined) | 3.32% (active) |
| C/C(=N\NC(=O)c1cc2c(s1)CCC(C)C2)c1cccnc1 (centres undefined) | 66.6% |
